Experimental findings from ChEMBL document CHEMBL1961873, “Compounds: GSK PKIS; Assays: Nanosyn kinase panel” (2012) are described below.

In experiment [1] the target is T1, Serine/threonine-protein kinase D2 (Homo sapiens) (UniProt Q9BZL6).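 Note: mean value of PRKD2 inhibition, from the GSK PKIS screening panel.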
T1 sequence (whole entry): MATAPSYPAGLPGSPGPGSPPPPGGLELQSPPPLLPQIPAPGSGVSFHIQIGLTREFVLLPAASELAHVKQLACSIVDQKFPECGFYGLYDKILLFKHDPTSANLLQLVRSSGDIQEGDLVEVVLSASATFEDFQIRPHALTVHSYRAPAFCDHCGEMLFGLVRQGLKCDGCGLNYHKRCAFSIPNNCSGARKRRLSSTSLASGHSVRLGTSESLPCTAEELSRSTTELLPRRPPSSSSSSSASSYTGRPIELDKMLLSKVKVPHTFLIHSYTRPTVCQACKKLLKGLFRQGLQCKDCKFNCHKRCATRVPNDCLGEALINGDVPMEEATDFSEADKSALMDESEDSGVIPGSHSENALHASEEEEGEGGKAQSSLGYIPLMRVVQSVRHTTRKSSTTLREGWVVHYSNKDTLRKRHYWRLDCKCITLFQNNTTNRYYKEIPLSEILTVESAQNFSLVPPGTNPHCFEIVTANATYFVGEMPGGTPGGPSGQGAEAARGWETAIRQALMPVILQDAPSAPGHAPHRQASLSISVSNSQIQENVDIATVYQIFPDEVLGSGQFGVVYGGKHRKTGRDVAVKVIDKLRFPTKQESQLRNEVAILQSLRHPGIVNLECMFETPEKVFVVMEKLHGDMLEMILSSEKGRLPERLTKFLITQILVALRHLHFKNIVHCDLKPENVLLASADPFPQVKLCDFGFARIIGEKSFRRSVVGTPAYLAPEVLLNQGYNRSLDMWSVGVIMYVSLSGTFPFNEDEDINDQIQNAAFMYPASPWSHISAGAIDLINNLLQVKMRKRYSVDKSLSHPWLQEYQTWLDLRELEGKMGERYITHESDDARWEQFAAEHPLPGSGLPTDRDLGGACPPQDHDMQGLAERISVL
Particulars: at 1 µM.

Experiment [2] addresses T2, Serine/threonine-protein kinase D3 (Homo sapiens) (UniProt O94806).
T2 sequence (whole entry): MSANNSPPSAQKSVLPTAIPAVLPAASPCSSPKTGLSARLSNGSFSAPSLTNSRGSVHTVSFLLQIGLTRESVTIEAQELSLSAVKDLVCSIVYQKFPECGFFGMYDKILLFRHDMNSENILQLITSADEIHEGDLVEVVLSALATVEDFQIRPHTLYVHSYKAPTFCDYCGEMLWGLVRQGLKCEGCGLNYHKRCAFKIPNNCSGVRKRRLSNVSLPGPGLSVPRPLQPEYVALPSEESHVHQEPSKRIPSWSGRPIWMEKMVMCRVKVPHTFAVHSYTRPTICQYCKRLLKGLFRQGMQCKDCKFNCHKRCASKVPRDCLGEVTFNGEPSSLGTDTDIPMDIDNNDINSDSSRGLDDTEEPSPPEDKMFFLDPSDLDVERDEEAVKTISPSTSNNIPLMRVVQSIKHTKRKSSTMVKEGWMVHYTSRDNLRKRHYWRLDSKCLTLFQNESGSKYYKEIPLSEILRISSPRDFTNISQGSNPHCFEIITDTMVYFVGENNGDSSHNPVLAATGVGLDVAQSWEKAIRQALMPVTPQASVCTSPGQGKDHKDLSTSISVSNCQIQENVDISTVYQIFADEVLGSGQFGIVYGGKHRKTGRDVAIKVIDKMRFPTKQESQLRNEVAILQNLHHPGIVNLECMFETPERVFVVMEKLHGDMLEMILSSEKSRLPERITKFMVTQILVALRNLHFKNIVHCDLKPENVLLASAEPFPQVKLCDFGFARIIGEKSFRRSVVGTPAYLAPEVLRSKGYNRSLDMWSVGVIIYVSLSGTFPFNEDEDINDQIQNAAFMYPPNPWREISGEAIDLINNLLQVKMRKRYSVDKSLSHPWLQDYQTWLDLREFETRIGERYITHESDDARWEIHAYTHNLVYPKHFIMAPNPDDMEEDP
Particulars: at 0.1 µM.

Experiment [3] deals with T2, Serine/threonine-protein kinase D3 (Homo sapiens). Particulars: at 1 µM.
In experiment [4] the target is T3, cGMP-dependent protein kinase 1 (Homo sapiens) (UniProt Q13976).
T3 sequence (whole entry): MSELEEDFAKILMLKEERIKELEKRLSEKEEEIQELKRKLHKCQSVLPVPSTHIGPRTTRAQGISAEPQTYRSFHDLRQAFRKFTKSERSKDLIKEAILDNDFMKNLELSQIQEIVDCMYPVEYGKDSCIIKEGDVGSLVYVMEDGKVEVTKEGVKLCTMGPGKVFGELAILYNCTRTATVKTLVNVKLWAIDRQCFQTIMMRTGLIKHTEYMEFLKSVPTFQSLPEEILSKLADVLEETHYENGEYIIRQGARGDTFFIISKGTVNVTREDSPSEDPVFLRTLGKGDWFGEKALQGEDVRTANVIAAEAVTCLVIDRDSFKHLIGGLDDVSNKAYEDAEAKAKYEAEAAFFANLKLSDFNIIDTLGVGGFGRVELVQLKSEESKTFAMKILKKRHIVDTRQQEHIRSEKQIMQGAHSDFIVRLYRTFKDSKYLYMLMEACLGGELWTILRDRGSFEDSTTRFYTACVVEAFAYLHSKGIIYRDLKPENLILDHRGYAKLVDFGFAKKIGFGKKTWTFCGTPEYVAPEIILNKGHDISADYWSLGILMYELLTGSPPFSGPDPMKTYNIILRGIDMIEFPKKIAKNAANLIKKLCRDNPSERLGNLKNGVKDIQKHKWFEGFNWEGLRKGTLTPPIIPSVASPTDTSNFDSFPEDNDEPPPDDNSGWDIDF
To be noted: at 0.1 µM.

In experiment [5] the target is T3, cGMP-dependent protein kinase 1 (Homo sapiens). Particulars: at 1 µM.
The target in experiment [6] is T4, cGMP-dependent protein kinase 2 (Homo sapiens) (UniProt Q13237).
T4 sequence (whole entry): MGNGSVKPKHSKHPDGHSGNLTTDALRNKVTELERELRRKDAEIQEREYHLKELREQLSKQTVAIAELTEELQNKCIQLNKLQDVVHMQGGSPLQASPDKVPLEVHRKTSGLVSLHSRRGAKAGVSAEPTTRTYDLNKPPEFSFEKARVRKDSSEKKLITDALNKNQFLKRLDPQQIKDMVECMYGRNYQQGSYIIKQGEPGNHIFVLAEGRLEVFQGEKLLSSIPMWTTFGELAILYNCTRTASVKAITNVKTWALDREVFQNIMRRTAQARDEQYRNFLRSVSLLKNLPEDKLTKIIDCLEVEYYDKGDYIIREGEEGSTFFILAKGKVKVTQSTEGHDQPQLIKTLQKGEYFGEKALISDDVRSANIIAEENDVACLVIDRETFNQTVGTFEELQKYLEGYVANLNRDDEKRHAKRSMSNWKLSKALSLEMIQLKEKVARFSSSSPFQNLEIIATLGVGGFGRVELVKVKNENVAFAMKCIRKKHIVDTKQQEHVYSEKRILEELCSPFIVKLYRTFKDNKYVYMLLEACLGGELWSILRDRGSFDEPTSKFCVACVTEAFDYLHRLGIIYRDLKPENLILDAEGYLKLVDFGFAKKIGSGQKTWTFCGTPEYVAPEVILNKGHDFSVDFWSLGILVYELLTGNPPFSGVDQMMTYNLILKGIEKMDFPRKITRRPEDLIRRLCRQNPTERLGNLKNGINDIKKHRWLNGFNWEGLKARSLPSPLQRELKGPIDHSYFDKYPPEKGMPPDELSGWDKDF
To be noted: at 0.1 µM.

Experiment [7] addresses T4, cGMP-dependent protein kinase 2 (Homo sapiens). Particulars: at 1 µM.
Experiment [8] addresses T5, cAMP-dependent protein kinase catalytic subunit PRKX (Homo sapiens) (UniProt P51817).
T5 sequence (whole entry): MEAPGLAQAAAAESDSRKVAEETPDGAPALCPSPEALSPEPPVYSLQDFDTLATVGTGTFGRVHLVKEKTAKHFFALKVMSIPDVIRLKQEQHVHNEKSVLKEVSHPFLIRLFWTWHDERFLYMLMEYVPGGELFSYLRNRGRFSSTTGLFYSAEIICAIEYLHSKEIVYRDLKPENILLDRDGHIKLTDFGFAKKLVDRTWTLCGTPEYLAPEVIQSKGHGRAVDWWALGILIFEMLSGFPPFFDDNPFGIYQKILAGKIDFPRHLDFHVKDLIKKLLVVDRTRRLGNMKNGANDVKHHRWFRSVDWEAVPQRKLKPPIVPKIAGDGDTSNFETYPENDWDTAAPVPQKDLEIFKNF
Particulars: at 0.1 µM.

Experiment [9] addresses T5, cAMP-dependent protein kinase catalytic subunit PRKX (Homo sapiens). Particulars: at 1 µM.
Experiment [10] concerns the target Rho-associated protein kinase 1 (Homo sapiens) (UniProt Q13464). Particulars: at 0.1 µM.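 Note: values are mean percent inhibition of ROCK1.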

Rho-associated protein kinase 1 (Homo sapiens), sequence (Q13464 2-1354 limits assumed): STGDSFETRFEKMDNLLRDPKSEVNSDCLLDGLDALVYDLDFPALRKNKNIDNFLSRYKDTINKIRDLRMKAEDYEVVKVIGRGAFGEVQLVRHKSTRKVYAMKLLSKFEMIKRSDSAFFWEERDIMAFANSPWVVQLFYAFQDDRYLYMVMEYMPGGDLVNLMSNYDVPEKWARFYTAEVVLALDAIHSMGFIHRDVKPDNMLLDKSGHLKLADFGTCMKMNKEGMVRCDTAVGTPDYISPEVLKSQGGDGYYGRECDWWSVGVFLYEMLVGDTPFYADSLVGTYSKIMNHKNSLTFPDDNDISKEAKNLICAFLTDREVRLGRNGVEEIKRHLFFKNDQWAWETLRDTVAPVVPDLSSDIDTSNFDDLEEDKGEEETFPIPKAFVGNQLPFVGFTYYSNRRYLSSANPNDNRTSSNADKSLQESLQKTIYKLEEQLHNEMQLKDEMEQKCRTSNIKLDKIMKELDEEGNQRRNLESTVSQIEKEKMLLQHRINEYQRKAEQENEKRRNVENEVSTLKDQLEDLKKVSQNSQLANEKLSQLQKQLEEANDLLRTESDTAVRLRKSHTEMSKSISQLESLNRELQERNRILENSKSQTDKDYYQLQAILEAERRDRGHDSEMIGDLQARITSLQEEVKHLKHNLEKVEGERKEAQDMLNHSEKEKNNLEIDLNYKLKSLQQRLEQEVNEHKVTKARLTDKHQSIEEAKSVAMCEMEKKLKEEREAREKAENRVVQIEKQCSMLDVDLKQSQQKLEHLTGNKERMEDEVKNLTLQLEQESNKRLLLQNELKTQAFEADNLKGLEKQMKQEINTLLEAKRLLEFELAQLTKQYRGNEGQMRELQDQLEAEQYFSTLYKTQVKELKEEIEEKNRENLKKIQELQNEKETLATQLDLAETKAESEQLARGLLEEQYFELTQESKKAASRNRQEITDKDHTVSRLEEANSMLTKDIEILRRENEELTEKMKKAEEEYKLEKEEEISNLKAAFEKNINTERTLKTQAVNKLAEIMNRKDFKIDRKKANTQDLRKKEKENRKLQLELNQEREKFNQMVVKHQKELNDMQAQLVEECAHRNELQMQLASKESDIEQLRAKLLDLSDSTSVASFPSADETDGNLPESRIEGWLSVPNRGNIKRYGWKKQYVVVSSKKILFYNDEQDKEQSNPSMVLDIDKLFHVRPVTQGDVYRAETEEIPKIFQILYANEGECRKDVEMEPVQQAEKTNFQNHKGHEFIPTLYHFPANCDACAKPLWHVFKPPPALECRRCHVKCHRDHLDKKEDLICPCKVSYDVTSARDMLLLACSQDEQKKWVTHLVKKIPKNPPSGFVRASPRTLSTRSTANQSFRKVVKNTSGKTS

On to `C[C@@H](Oc1cc(-n2cnc3ccc(OC[C@@H](O)CO)cc32)sc1C(N)=O)c1ccccc1Cl`, for which the inhibition in experiment [1] was 1.51%; in experiment [2], -1.65%; in experiment [3], 0.06%; in experiment [4] it was -2.27%; in experiment [5], -0.2%; in [6], -0.02%. The inhibition in [7] is -0.19%; in [8], -1.09%; in experiment [9], -8.23%; in experiment [10], 0.14%.

As to `CCS(=O)(=O)c1ccc(OC)c(Nc2nccc(N(C)c3ccc4c(C)n[nH]c4c3)n2)c1`, the inhibition in experiment [1] was 3.25%; in experiment [2], 4.79%; in experiment [3], 4.86%; in experiment [4] it was 4.43%; in experiment [5], 2.44%; in experiment [6], 2.68%. In addition, the inhibition in [7] was 3.13%; in experiment [8], 2.11%; in experiment [9] it was 2.47%; in [10], 1.77%.

Regarding `CC(C)c1ccc2c(c1)NC(=O)/C2=N/Nc1ccc(S(N)(=O)=O)cc1`, the inhibition was -0.41% in [1]; -0.27% in experiment [2]; -0.32% in experiment [3]; -1.53% in [4]; 1.06% in experiment [5]; -0.39% in experiment [6]. The inhibition in [7] is -0.18%; in experiment [8], 0.2%; in experiment [9], -0.32%; in experiment [10], -1.01%.

In the case of `NS(=O)(=O)c1cccc(-c2cc3ccncc3cc2OCc2ccccc2)c1`, the inhibition in experiment [1] came to 5.47%; in [2] it was 6.19%; in experiment [3], 6.3%; in experiment [4] it was 3.6%; in experiment [5] it was 4.53%; in [6], 2.72%. Also, the inhibition came to 5.57% in experiment [7], 1.93% in experiment [8], 0.54% in [9] and 0.94% in experiment [10].

Turning to `O=C(Nc1ccc(Oc2ccc3[nH]c(NC(=O)c4ccco4)nc3c2)cc1)Nc1cc(C(F)(F)F)ccc1F`, the inhibition was -1.48% in experiment [1]; -3.15% in experiment [2]; -1.16% in [3]; 1.18% in experiment [4]; 4.28% in [5]; 1.74% in experiment [6]. Also, the inhibition in experiment [7] came out at 4.38%; in experiment [8] it was 4%; in [9], 4.61%; in [10], 3.36%.

As to `CCn1c(-c2nonc2N)nc2ccc(F)cc21`, the inhibition worked out at 5.33% in experiment [1]; 6.8% in experiment [2]; 6.49% in experiment [3]; 3.97% in [4]; 14.5% in experiment [5]; 8.14% in [6]. Also, the inhibition in experiment [7] came to 41.4%; in experiment [8], 3.36%; in [9], 6.51%; in experiment [10], 2.21%.

On to `COc1ccc(-c2nn3ncccc3c2-c2ccnc(Nc3cccc(C(F)(F)F)c3)n2)cc1`, for which the inhibition in experiment [1] was found to be 3.1%; in experiment [2], 3.18%; in experiment [3] it was 3.3%; in experiment [4], 1.97%; in [5], 2.64%; in experiment [6], 1.78%. Besides, the inhibition in [7] is 2.6%; in [8], 2.11%; in experiment [9], 1.89%; in experiment [10] it was 0.25%.

Consider `CS(=O)(=O)Nc1cccc(-c2ccc3c(NC(=O)C4CC4)n[nH]c3c2)c1`, for which the inhibition was 3.59% in experiment [1]; 1.24% in experiment [2]; 2.48% in experiment [3]; -0.41% in [4]; 1.73% in [5]; 1.34% in [6]. Also, the inhibition in experiment [7] is 2.16%; in experiment [8] it was 0.39%; in experiment [9], -0.61%; in experiment [10], 0.24%.

Turning to `NC(=O)c1sc(-n2cnc3ccccc32)cc1OCc1ccccc1Br`, the inhibition in experiment [1] came to 6.86%; in experiment [2], 5.8%; in experiment [3] it was 8.54%; in experiment [4], 3.41%; in experiment [5] it was 5.69%; in experiment [6], 3.61%. Further, the inhibition in experiment [7] came to 5.73%; in experiment [8] it was 3.19%; in experiment [9] it was 5.64%; in experiment [10] it was 2.06%.

In general, inhibition refers to the change of the read-out against control, counted positive when it falls.
